Out of some 360,000 compounds screened, about 1,600 (0.44%) were called active.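 How the source made its calls: active means inhibition above the screen-wide average plus 3 SD (cut at about 13% in these data); inactive means the rest.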 For the sample, actives were picked, then their nearest neighbours and some compounds at random.
molecular target: Galanin receptor type 3 (Homo sapiens) (UniProt O60755); test: blockers of human galanin receptor 3 – cell-based, fluorescence readout, primary screen (AID 651719); settings: HEK293 GalR3-CNG cAMP membrane potential fluorescence; at 3 µM; hits give high values;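 further: forskolin and galanin both at EC90 stimulate the cells; cAMP rise reported by CNG channel membrane potential dye signal; 0% = forskolin plus galanin with DMSO and 100% = forskolin alone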
Sequence (O60755 1-299 limits assumed): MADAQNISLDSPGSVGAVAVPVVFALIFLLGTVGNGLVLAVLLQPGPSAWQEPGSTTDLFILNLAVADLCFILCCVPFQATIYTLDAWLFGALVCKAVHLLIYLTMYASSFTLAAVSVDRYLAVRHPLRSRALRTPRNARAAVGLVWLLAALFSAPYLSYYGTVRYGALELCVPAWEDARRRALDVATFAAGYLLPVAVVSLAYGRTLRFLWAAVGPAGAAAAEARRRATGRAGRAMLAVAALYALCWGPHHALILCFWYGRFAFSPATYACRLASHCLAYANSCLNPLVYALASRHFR

Row | SMILES | inhibition
1 | O=c1c2ccccc2nc(-c2ccccc2)n1-c1ccccn1 | -5.42% (inactive)
2 | COc1cc(OC)cc(C(=O)NCCN2CCC3(CC2)C(=O)NCN3c2ccccc2)c1 | -6.02% (inactive)
3 | COc1ccc2c(c1)[C@@]13CCCCC1[C@@H](C2)NCC3 (stereo not given in full) | -3.82% (inactive)
4 | COC(=O)C1=C(c2cc3ccccc3s2)C[C@@H]2CC[C@H]1N2C(=O)NCc1cccc2ccccc12 | 17.8% (active)
5 | COC1C(O)C(C)OC(OC2CCC3(C=O)C(CCC4C3CCC3(C)C(C5=CC(=O)OC5)CCC43O)C2)C1O (stereo not given) | 43% (active)
6 | C/C=C/CC1(CC)C(=O)NC(=S)NC1=O | -12.8% (inactive)
7 | CCN(CC)C(=O)c1ccc(NC(=O)c2cc(-n3cnnc3)ccc2Cl)cc1 | -1.92% (inactive)
8 | Brc1ccc2c(c1)CNCc1cnnn1-2 | -5.56% (inactive)
9 | Cc1cc(N2CCNC[C@@H]2C)ccc1N1CC[C@H](O)C1 | -7.28% (inactive)
10 | COC(=O)C1=C(c2cc3ccccc3s2)C[C@@H]2CC[C@H]1N2C(=O)NCCO | -2.95% (inactive)
11 | COc1ccc(CN2CCN(c3ccccc3F)CC2)c(OC)c1 | -4.46% (inactive)
12 | CCCC(C)n1[nH]c(=O)c2c1NC(=O)CSC2c1ccc(OC)c(OC)c1 (stereo not given) | -3.1% (inactive)
13 | CCOC(=O)[C@]12Cc3ccccc3[C@H]1N(C1CCCCC1)C(=O)c1cc(OC)ccc12 | -8.42% (inactive)
14 | CC12CCC(O)CC1CCC1C2CCC2(C)C(C(=O)CC(O)C(F)(F)F)CCC12 (stereo not given) | -1.5% (inactive)
15 | CCCCCCCCCCCCn1ccc(=N)cc1 | 75.6% (active)
16 | O=S(=O)(c1ccccc1)N1CCC2CCNC2C1 (stereo not given) | -5.66% (inactive)
17 | COc1ccc(-n2c(-c3ccccc3)nc3ccccc3c2=O)cc1 | 16.9% (active)
18 | Clc1ccc([C@@H]2CC3CCC2N3)cn1 (stereo not given in full) | -3.43% (inactive)
19 | CCN(CC)C(=O)[C@@H]1C=C2c3cccc4[nH]c(Br)c(c34)C[C@H]2N(C)C1 | -11% (inactive)
20 | Cc1ccc(-n2c(-c3ccc([N+](=O)[O-])cc3)nc3ccccc3c2=O)cc1 | -3.3% (inactive)
21 | C[C@]12CC[C@H](O)C[C@H]1CC[C@@H]1C2CC[C@]2(C)[C@@H](C3=CC(=O)OC3)[C@@H](O)C[C@]12O (stereo not given in full) | 30.2% (active)
22 | CCC(C)NC1(c2ccccc2)CCCCC1 (stereo not given) | -2.56% (inactive)
23 | O=c1[nH]c(=O)n(-c2ccccc2)c(O)c1C=NC12CN3CN(CN(C3)C1)C2 | 5.15% (inactive)
24 | COC(=O)C1=C(c2cc3ccccc3s2)C[C@@H]2CC[C@H]1N2C(=O)NC(C)C | -4.53% (inactive)
25 | CS(=O)(=O)N1CCC2CCNC2C1 (stereo not given) | 0.87% (inactive)

From PubChem BioAssay AID651719 (The Scripps Research Institute Molecular Screening Center, 2012)
